Inconclusive results are not listed. Activity calls are given as the source filed them. The call rests on the fitted dose curve.
biological target: Nucleoprotein (Lymphocytic choriomeningitis virus (strain Armstrong)) (UniProt P09992); assay: qHTS for Inhibitors of the Functional Ribonucleoprotein Complex (vRNP) of Lymphocytic Choriomeningitis Arenaviruses (LCMV): LCMV Primary Screen - GLuc reporter signal (AID 1347086); details: LCMV minigenome vRNP cell assay, Gaussia luciferase reporter; series mostly up to 57.5 µM; activity change, negative = inhibition: at the top concentration; further: nearly all actives have a fitted effect of over 70% in size
On the % scale 0 is the no-effect control and ±100 the full control effect; potency means the concentration at half of the fitted maximal effect.

Chain of Nucleoprotein (Lymphocytic choriomeningitis virus (strain Armstrong)) (P09992 whole entry, looked up): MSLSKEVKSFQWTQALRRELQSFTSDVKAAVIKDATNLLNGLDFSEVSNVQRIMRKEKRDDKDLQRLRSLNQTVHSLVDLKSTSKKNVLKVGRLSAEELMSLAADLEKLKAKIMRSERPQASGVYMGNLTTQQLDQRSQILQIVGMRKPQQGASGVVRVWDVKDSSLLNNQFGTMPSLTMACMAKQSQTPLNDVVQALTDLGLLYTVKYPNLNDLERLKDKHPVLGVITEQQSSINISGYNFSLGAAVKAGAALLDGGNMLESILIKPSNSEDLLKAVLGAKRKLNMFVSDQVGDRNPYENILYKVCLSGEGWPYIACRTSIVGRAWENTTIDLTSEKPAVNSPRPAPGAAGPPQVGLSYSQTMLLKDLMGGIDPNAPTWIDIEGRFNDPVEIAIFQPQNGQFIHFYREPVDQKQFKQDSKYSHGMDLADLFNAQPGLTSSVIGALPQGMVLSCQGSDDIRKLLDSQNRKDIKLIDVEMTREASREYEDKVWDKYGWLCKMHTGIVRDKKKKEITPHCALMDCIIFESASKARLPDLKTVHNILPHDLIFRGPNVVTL

SMILES	activity change, negative = inhibition	Potency
C/C=C(\C)C(=O)O[C@H](c1cc2ccc(=O)oc2cc1OC)[C@@H](O)C(C)(C)O	1.78% (inactive)	
S=C(NCc1ccccc1)NCc1ccccc1	21.7% (inactive)	
CC12CCC(=O)C=C1C(O)CC1C2CCC2(C)C1CCC2(O)C(=O)CO (stereo not given)	12.7% (inactive)	
CC1(C)C(CO)=CC(=O)C2=C1SCC(=O)N2	3.51% (inactive)	
COc1ccc(C(=O)OCCc2ccc(O)cc2)cc1	-4.98% (inactive)	
CCCC(C)C(O)CC (stereo not given)	0.233% [at 115 µM] (inactive)	
C/C=C1\CN2[C@H]3C[C@@]45c6ccccc6N(C)[C@H]4[C@@H]2CC1C3[C@H]5O (stereo not given in full)	5.97% (inactive)	
CC1(C)CCC[C@@]2(C)[C@@H]1CC[C@@]1(C)OC(=O)C[C@H]21	22.8% (inactive)	
COc1ccc(-c2coc3cc(OC)cc(O)c3c2=O)cc1	10.4% (inactive)	
CN(CC=CC#CC(C)(C)C)Cc1cccc2ccccc12	8.96% (inactive)	
CC(C)=CCC/C(C)=C/COc1c2occc2cc2ccc(=O)oc12	28.8% (inactive)	
C=CC(C)(CCC=C(C)C)OC(=O)c1ccccc1 (stereo not given)	17.7% [at 115 µM] (inactive)	
O=c1c2ccccc2nc2n1CCC2	15.8% (inactive)	
CC(C)(C)[C@]1(O)CCN2C[C@H]3c4ccccc4CCc4cccc(c43)[C@@H]2C1	-34.4% (inactive)	
C=C1[C@@H]2C[C@]3(C(CC2=O)[C@]24C5C[C@H]3[C@H]2N(CC)C[C@]5(C)CC[C@@H]4O)[C@@H]1O (stereo not given in full)	24.5% (inactive)	
CC1(C)C[C@H](O)[C@@]23C[C@@H](OC2=O)[C@]2(C)C(=CCC4[C@@]5(C)CC[C@H](O)C(C)(C)C5CC[C@]42C)[C@@H]3C1 (stereo not given in full)	30% (inactive)	
Cc1c(O)cccc1C(=O)N[C@@H](CSc1ccccc1)[C@H](O)CN1C[C@H]2CCCC[C@@H]2C[C@@H]1C(=O)NC(C)(C)C	1.29% (inactive)	
COC(=O)C=CC(=O)OC		4.85 µM (active)
CCCCCCCCCCC(C)=O	20.5% (inactive)	
O=c1c(O)c(-c2cc(O)c(O)c(O)c2)oc2cc(O)ccc12	8.27% (inactive)	

SMILES	activity change, negative = inhibition	Potency
CCCCc1nc2ccccc2[nH]1	10.2% (inactive)	
COc1cc(-c2cc(=O)c3c(O)cc(O)cc3o2)ccc1O	15.4% (inactive)	
CC(C)CNC(=O)/C=C/C=C/c1ccc2c(c1)OCO2	1.49% (inactive)	
CC(=O)O[C@H](COc1c2ccoc2cc2oc(=O)ccc12)C(C)(C)O	13.9% (inactive)	
CCOC(=O)c1ccccc1	20.2% [at 115 µM] (inactive)	
SC1CCCC1	9.75% [at 115 µM] (inactive)	
C=Cc1cc(OC)c2c(c1)c(=O)oc1c2cc(OC)c2c(O)ccc(C3OC(C)C(O)C(C)(O)C3O)c21 (stereo not given)	3.08% (inactive)	
CC1(C)C=C2[C@H]3CC[C@@H]4[C@@]5(C)CCC(=O)C(C)(C)[C@@H]5CC[C@@]4(C)[C@]3(C)CC[C@@]2(C(=O)O)CC1	8.61% (inactive)	
CC(=O)c1ccc(-c2cccs2)s1	21.3% (inactive)	
Cc1c(O)c(C)c2c(c1O)C(=O)C[C@@H](c1ccccc1)O2	21.1% (inactive)	
Nc1nc2c(ncn2[C@@H]2O[C@H](COP(=O)(O)OP(=O)(O)O)[C@@H](O)[C@H]2O)c(=O)[nH]1	-0.285% (inactive)	
C=C1C(=O)O[C@H]2C[C@]3(C)C([C@@H](OC(=O)/C(C)=C/C)[C@H]12)[C@](C)(O)CC[C@H]3O (stereo not given in full)	-30.9% (inactive)	
COc1cc(OC)c2c(-c3ccccc3)cc(=O)oc2c1	-7.74% (inactive)	
O=C1CCC[C@H]2[C@@H]3CCCN4CCC[C@H](CN12)[C@H]34	11.4% (inactive)	
O=c1c2c(O)cc(O)cc2oc2c(O)ccc(O[C@H]3O[C@@H](CO)[C@H](O)[C@@H](O)[C@@H]3O)c12	8.84% (inactive)	
CC1OC(OC2C(CO)OC(OCC3OC(OC(=O)[C@@]45CCC(C)(C)C[C@@H]4C4=CC[C@@H]6[C@@]7(C)CCC(OC8OCC(O)C(O)C8OC8OC(C)C(O)C(O)C8O)[C@@](C)(CO)C7CC[C@@]6(C)[C@]4(C)CC5)C(O)C(O)C3O)C(O)C2O)C(O)C(O)C1O (stereo not given in full)	9.7% (inactive)	
COc1cc(CCc2cc(NC(=O)c3ccc(N4C[C@@H](C)N[C@@H](C)C4)cc3)n[nH]2)cc(OC)c1	-10.7% (inactive)	
CC(C)(O)CC[C@H](OC(=O)c1ccccc1)[C@](C)(O)[C@H]1CC[C@@]2(O)C3=CC(=O)[C@@H]4C[C@@H](O)[C@H](O)C[C@]4(C)C3CC[C@]12C (stereo not given in full)	4.18% (inactive)	
CCC(=O)OCCC(C)CCC=C(C)C (stereo not given)	1.99% [at 115 µM] (inactive)	
Nc1ccn([C@@H]2O[C@H](CO)[C@@H](OP(=O)(O)O)[C@H]2O)c(=O)n1	5.57% (inactive)	

— PubChem BioAssay (NCATS)
